Results reported in PubChem BioAssay AID624260 (Broad Institute, 2012).
Among all 44,000 compounds or so, about 30 (0.07%) were called active. About 1% were inconclusive and are not listed. Cut-off read from the data, not from the text of the source: active = inhibition above about 54% (passing the limit was not always enough); inconclusive = no clear call, values can overlap the other calls. What follows is part of a selection rich in actives, with near analogues and random picks from the rest.

What follows are compounds tested against Histone-lysine N-methyltransferase NSD2 (Homo sapiens) (UniProt O96028) (assay: NSD2 histone methyltransferase activity blockers – biochemical, plate reader, single point, primary screen (AID 624260;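 note: inhibitors reduce the monomethyl H3K36 fluorescence signal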)). Conditions: NSD2-SET H3K36me1 DELFIA fluorescence, at 12.5 µM, active compounds read high.
Sequence of Histone-lysine N-methyltransferase NSD2 (Homo sapiens) (O96028 whole entry, looked up): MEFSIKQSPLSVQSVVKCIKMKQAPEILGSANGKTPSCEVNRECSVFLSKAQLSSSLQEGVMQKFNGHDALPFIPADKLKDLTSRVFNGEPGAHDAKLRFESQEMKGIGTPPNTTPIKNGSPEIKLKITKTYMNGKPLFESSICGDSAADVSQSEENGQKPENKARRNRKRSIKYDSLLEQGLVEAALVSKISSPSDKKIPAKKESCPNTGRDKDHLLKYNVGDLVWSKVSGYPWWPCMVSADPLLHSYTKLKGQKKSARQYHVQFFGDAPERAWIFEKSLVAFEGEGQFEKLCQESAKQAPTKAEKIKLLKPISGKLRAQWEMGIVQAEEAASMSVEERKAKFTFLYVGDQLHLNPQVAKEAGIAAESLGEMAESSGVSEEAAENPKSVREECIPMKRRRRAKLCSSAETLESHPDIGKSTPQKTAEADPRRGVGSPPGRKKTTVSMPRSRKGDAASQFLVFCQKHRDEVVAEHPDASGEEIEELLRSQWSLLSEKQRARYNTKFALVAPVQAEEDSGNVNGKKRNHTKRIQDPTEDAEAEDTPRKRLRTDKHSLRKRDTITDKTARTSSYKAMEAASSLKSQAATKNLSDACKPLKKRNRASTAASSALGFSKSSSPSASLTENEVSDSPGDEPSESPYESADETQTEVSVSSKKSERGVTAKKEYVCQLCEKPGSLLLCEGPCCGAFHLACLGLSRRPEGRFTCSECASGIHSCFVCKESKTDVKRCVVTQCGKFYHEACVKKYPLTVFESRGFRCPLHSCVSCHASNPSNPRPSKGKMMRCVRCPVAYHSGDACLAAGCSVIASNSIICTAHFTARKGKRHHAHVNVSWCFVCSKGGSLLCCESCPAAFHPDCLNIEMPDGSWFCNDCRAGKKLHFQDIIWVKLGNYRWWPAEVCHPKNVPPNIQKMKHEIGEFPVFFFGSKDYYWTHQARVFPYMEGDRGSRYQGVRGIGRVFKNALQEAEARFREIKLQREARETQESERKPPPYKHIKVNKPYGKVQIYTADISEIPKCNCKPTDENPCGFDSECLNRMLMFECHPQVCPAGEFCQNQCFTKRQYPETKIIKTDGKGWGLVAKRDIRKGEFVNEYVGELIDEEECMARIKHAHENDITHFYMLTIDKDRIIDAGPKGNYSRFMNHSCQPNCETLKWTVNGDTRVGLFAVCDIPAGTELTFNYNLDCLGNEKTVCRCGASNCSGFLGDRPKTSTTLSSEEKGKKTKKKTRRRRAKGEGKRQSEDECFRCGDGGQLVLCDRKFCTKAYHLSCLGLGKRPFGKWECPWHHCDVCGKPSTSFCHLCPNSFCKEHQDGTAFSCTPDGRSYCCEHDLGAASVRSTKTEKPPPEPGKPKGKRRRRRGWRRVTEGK

Row | Compound | inhibition
1 | C/C=C/c1ccc2c(c1)O[C@@H](CN(C)C(=O)Cc1ccccc1)[C@H](C)CN([C@@H](C)CO)S2(=O)=O | 5.94% (inactive)
2 | C[C@H](O)C#Cc1ccc2c(c1)O[C@H](CN(C)Cc1cccnc1)[C@H](C)CN([C@H](C)CO)S2(=O)=O | 2.25% (inactive)
3 | Cc1ccc(-c2cnc3c(c2)C(=O)N([C@H](C)CO)C[C@H](C)[C@@H](CN(C)S(C)(=O)=O)O3)cc1 | 4.66% (inactive)
4 | COc1cccc(S(=O)(=O)N(C)C[C@@H]2Oc3ncc(-c4cccc(C(=O)N(C)C)c4)cc3C(=O)N([C@H](C)CO)C[C@@H]2C)c1 | 5.93% (inactive)
5 | O=C(C[C@H]1CC[C@@H](NC(=O)Nc2ccc(F)cc2)[C@H](CO)O1)NCc1cccc(F)c1 | 9.13% (inactive)
6 | C[C@@H]1CN([C@H](C)CO)C(=O)c2cc(NC(=O)C3CCCCC3)ccc2O[C@@H](C)CCCCO[C@H]1CN(C)S(C)(=O)=O | -14.3% (inactive)
7 | O=C(C[C@@H]1C[C@@H]2c3cc(NC(=O)C4CCOCC4)ccc3O[C@@H]2[C@@H](CO)O1)NC1CCCCC1 | 0.0335% (inactive)
8 | C/C=C/c1ccc2c(c1)O[C@@H](CN(C)C(=O)c1ccncc1)[C@@H](C)CN([C@H](C)CO)S2(=O)=O | 0.685% (inactive)
9 | C[C@@H]1CN([C@H](C)CO)S(=O)(=O)c2ccc(-c3ccncc3)cc2O[C@H]1CN(C)S(=O)(=O)c1ccccc1F | -2.69% (inactive)
10 | C[C@@H](O)C#Cc1ccc2c(c1)O[C@@H](CN(C)Cc1cccnc1)[C@@H](C)CN([C@@H](C)CO)S2(=O)=O | 3.08% (inactive)
11 | CCC(=O)N(C)C[C@@H]1Oc2cc(C#CCOC)ccc2S(=O)(=O)N([C@H](C)CO)C[C@H]1C | -17.7% (inactive)
12 | C[C@@H]1CN([C@H](C)CO)C(=O)c2cc(NS(=O)(=O)c3ccccc3)ccc2O[C@@H](C)CCCCO[C@H]1CN(C)S(=O)(=O)c1ccc(Cl)cc1 | -1.56% (inactive)
13 | CC(=O)N(C)C[C@@H]1Oc2ncc(-c3ccccc3F)cc2C(=O)N([C@H](C)CO)C[C@@H]1C | -4.17% (inactive)
14 | C[C@@H]1CCCCO[C@H](CN(C)C(=O)CCC(F)(F)F)[C@H](C)CN([C@H](C)CO)C(=O)c2cc(NC(=O)NC3CCCCC3)ccc2O1 | -3.86% (inactive)
15 | CC(=O)N(C)C[C@@H]1Oc2cc(-c3cccnc3)ccc2S(=O)(=O)N([C@@H](C)CO)C[C@H]1C | -5.41% (inactive)
16 | C[C@@H]1CN([C@@H](C)CO)C(=O)Cc2cc(NS(C)(=O)=O)ccc2O[C@H]1CN(C)S(=O)(=O)c1ccc(F)cc1 | 5.39% (inactive)
17 | Cc1[nH]c(/C=C2\C(=O)Nc3ccc(S(=O)(=O)Cc4c(Cl)cccc4Cl)cc32)c(C)c1C(=O)N1CCC[C@@H]1CN1CCCC1 | 67.1% (active)
